# Reference: PubChem BioAssay (NCI)
# This is part of a sample that, as a whole, favours compounds with a hit. Of some 83,000 tested, about 20% had one in any assay.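 How to read the values: 0–100, growth inhibition (40 = 60% inhibited); 0, no net growth; -100 to 0, cell death (-40 = 40% of starting cells died; -100 = all dead).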 Unmarked numbers belong to inactive results. Calls of active or inactive are those of the source. The calls were made as follows: active = growth percent below 10; inactive = the rest.
# Assays:
# Assay in all cases: NCI-60 one-dose screen, 48 h (100 = growth as untreated, 0 = no growth, -100 = all killed)
# Conditions in all cases: 10 µM unless noted
# [1] = system: T-47D breast
# [2] = system: BT-549 breast
# [3] = system: MDA-MB-435 melanoma
# [4] = system: SW-620 colon
# [5] = system: MCF7 breast
# [6] = system: HCT-116 colon
# [7] = system: HCC-2998 colon
# [8] = system: KM12 colon
Compound,growth [1],growth [2],growth [3],growth [4],growth [5],growth [6],growth [7],growth [8]
O=[N+]([O-])c1ccc(-c2nnc(SCc3ccc(O)c4ncccc34)n2-c2ccccc2)cc1,24.1%,20%,14%,18.6%,11.4%,12.4%,41.9%,19.2%
C/C(=N/Nc1nc(N/N=C(/C)c2ccc([N+](=O)[O-])cc2)nc(N2CCOCC2)n1)c1ccc([N+](=O)[O-])cc1,54.9%,67.3%,85%,95.5%,74.1%,70.6%,96%,82.2%
Clc1ccccc1/C=C/c1nn2c(-c3ccncc3)nnc2s1,95%,107%,103%,108%,66.4%,96.5%,101%,110%
CCOC(=O)CC(=O)CSC1=NC2C(NN1)N(C)C(=O)N2C (stereo not drawn),31.8%,101%,94.6%,75.8%,10.9%,9.01% (active),105%,101%
CSc1ccc(/C(=N/N=C(N)N)c2ccccc2)cc1,70.9%,53.8%,-18% (active),25.7%,11.7%,13%,9.99% (active),17.2%
CCNC(=NCCCN(C)C)N/C(N)=N/c1nc2ccccc2s1,94.7%,97.1%,93.8%,103%,82.8%,76.4%,98.1%,93.9%
O=C(CCCCCCN1CC(=O)N2[C@@H](c3ccccc3)c3[nH]c4ccccc4c3C[C@H]2C1=O)NO,25.7%,91.5%,46.1%,38.7%,47.1%,20.9%,85.8%,65.2%
COC(=O)c1nc(-c2ccc(C)cc2)oc1S(=O)(=O)N1CCN(c2oc(-c3ccccc3)nc2C#N)CC1,111%,99.7%,102%,99.5%,80.6%,92.8%,113%,101%
COc1ccc(NC(=O)[C@H](C)N)cc1C(=O)Nc1cccc(-c2cc(=O)c3c(OC)c(OC)c(OC)cc3o2)c1,41%,78.4%,82.1%,94%,57.8%,75%,65.2%,68.1%
CS(=O)(=O)c1ccc2c(c1)c1c(n2S(=O)(=O)c2ccc(Cl)cc2)CCCC1,23%,-1.38% (active),-11% (active),9.36% (active),16.9%,19.2%,30.1%,29.3%
COc1ccc(/C=C/C(=O)c2nnn(-c3ccc(C(=O)O)cc3)c2C)cc1OC,96.8%,95.7%,101%,110%,86.3%,91.6%,106%,101%
CCN1C(=O)N(CC)C2SC(N/N=C/c3cccs3)=NC21 (stereo not drawn),68.8%,-40% (active),-31.7% (active),19.8%,17.3%,3.01% (active),15.4%,6.21% (active)
Cc1occc1-c1nc2s/c(=C\c3cn(-c4ccccc4)nc3-c3ccccc3)c(=O)n2n1,95.2%,97.7%,98.9%,97.5%,91.9%,98.7%,101%,102%
Cn1cc(-c2nn3cc(-c4ccncc4)nc3s2)c2cc(Cl)ccc21,31.3%,46%,14.5%,18.8%,17%,-52.9% (active),36.3%,56.5%
CNC(=O)c1cc(Oc2ccc3nc(NC(=O)c4ccc(CN5CCCN(C)CC5)c(C(F)(F)F)c4)sc3c2)ccn1,7.14% (active),83.2%,-8.88% (active),-70.9% (active),-38.9% (active),5.99% (active),4.85% (active),30.3%
NNC(=O)c1sc2nc(-c3cnccn3)cc(-c3cccs3)c2c1N,86.4%,101%,100%,110%,84.6%,99.3%,100%,92.6%
